Rin1-Abl PPI inh = blocks binding of human Rin1 to Abl. P00519+Q13671. TR-FRET Rin1/Abl binding, biochemical. inhibition, % at 7.35 µM. 360,000 tested, 0.4% active; in the data active means inhibition above about 5%, passing the limit was not always enough
TPT1 inhibitor = C. albicans TPT1 enzyme inhibition. inhibition, % at 5 µM. recombinant caTPT1, FP RNA substrate dephosphorylation. 300,000 tested, 0.81% active;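 active means inhibition above the mean of all tested compounds plus 3 SD, set per screening campaign, cut at about 24% in these data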;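 further: plate controls were DMSO alone for no effect and ferristatin control at 100 nM for full effect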
Calb FLC = affects C. albicans growth with fluconazole. C. albicans CaCi-2 (fluconazole-resistant clinical isolate) + fluconazole, Alamar Blue growth, 48 h. growth inhibition, % (concentration not given with the values). 300,000 tested, 0.57% active. AID 1979;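 active means growth inhibition above about 58% in most replicates, limit read from the data, passing the limit was not always enough; inconclusive means exactly half the replicates above a set limit; inactive means most replicates below a set limit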;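 further: all wells also contain fluconazole at 8 µg/ml as a sub-toxic cotreatment; 0% = median of DMSO wells and 100% = median of geldanamycin control wells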
IDE inh = inhibits human insulin-degrading enzyme in HEK cells; 320,000 tested, 0.41% active; FAbetaB cleavage, fluorescence polarization; P14735; inhibition, % at 5.59 µM;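 active means percent inhibition above the average of all tested compounds plus 3 SD, set per screening campaign, cut at about 16% in these data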;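 further: IDE supplied by intact live HEK cells; FP after avidin binding of uncleaved biotin substrate so inhibition keeps polarization high; 0% = DMSO wells and 100% = 60 µM reference IDE inhibitor Ii1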
IDE act = boosts human insulin-degrading enzyme activity in HEK cells; P14735; FAbeta-B cleavage, fluorescence polarization; 0% vehicle, 100% cell-free pure enzyme wells; activation, % at 5.96 µM; 340,000 tested, 0.073% active;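 active means activation above the mean of all tested compounds plus 3 SD, set per screening campaign, cut at about 17% in these data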
Rpn11 inh = blocks the human proteasome subunit Rpn11 | O00487 | inhibition, % at 20 µM | 360,000 tested, 0.59% active | human 26S proteasome, Ub4-pepOG fluorescence polarization; 20S core pre-blocked with epoxomicin | AID 588493;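 active means inhibition at 20 µM, scaled to each plate's controls, above about 33%, limit read from the data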
Target sequence (O00487 whole entry, looked up): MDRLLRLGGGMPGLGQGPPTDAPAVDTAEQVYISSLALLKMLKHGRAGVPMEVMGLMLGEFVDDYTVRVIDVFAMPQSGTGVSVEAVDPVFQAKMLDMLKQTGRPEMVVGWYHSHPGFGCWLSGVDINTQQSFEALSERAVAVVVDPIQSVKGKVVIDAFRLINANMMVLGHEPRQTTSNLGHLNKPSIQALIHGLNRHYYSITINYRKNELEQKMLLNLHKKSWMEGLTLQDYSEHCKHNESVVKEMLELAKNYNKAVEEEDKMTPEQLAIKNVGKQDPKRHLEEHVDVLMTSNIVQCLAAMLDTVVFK
An asterisk follows results filed as active; ? = inconclusive; / = no result given; + = active, no number. This is a sample that favours compounds with a hit; in the whole collection about 2.3% have one here.

SMILES	Rin1-Abl PPI inh	TPT1 inhibitor	Calb FLC	IDE inh	IDE act	Rpn11 inh
Cc1cc(NC(=O)c2cncc(Br)c2)ccc1NC(=O)c1cc2ccccc2o1	0	0	-5	-1	18*	23
N=C1/C(=C\c2ccc(-c3ccc(C(=O)O)cc3)o2)C(=O)N=C2SC=C(c3ccccc3)N12	-1	/	0	/	-1	+
N#C/C(=N/Nc1ccc(OC(F)(F)F)cc1)C(N)=S	-6	-2	81*	7	5	-2
O=C(NNc1ccccc1)C(=O)NNS(=O)(=O)c1ccc(CCCl)cc1	-2	-6	86*	-2	1	-5
COc1cc(/C=C2/C(=N)N3C(c4ccccc4)=CSC3=NC2=O)ccc1OCC(=O)O	-1	3	-8	0	-5	16
COc1ccc(/C=C/c2cc(-c3ccc(C)cc3)o[n+]2C)cc1	-6	5	90*	-2	-4	2
O=C(/C=C/[C@H]1O[C@@H](n2ccc(=O)[nH]c2=O)[C@H](O)[C@@H]1O)NC(c1ccccc1)c1ccccc1	0	/	/	/	/	-17
Cc1ccc(/C=C2\SC(=S)N(CCCC(=O)Nc3ccccn3)C2=O)cc1	-1	-2	-4	-4	3	-8
CCn1cc(C(=O)NCCc2ccc(OC)c(OC)c2)c(=O)c2cc(S(=O)(=O)N3CCOCC3)ccc21	-2	-2	14	7	-6	-9
O=[N+]([O-])c1cc(Cl)c(O)c2ncccc12	1	/	107*	/	1	12
COc1ccccc1C(CNC(=O)COc1cc(C)ccc1Cl)N1CCCC1 (configuration not stated)	2	-2	-10	-2	7	1
COc1ccc(/C=N/Nc2cc(N3CCOCC3)ncn2)c(OC)c1	0	3	14	4	1	-3
NC(=S)N/N=C/c1ccccc1OCCSc1ccc(Cl)cc1	1	2	-18	6	1	8
CS(=O)(=O)N(CCc1ccccc1)CC(=O)N1CCCCCC1	-4	/	/	/	/	1
CCOc1ccc(/C=C2\CCCc3c2nc2ccccc2c3C(=O)O)cc1OC	-8	-62	5	-36	48*	-183
CCOc1ccc(Cn2nnc(-c3ccc(S(C)(=O)=O)cc3)n2)cc1OCC	4	/	/	-4	2	1
O=C(CNC(=O)c1ccc(S(=O)(=O)N2CCCC2)cc1)N/N=C/c1c(Cl)cccc1Cl	-1	-3	3	18*	-5	-11
CCCCCc1ccc(OCCOCCn2c[n+](C)c3ccccc32)c(CCCCC)c1	1	/	104*	/	15	10
CN(C)c1ccc(-c2n(C)c3ccccc3[n+]2C)cc1	-2	-4	102*	3	0	-3
COc1ccc(Nc2ccc3c(c2)=NC2(CCCCC2)[N+]=3[O-])cc1	-21	-10	76	-4	0	-13
COC(=O)c1sccc1NC(=O)c1ccc(C#N)cc1	4	1	0	-2	2	61*
CCCCN(C)C1=CC2=CC(=C(C#N)C#N)CCC2CC1 (configuration not stated)	-63	3	?	-13	46*	/
O=C(COc1ccc2c(c1)CCC2)NCc1cccc(Cl)c1	-1	1	72*	1	0	2
COc1ccc(C2(c3ccc(OC)cc3)NC(=O)N(CC(=O)N(C)C3CCC(C)CC3)C2=O)cc1 (configuration not stated)	0	/	/	0	1	10
CC(=O)Nc1ccc(S(=O)(=O)N2CCN(c3nc(NC4CCCC4)c4ccccc4n3)CC2)cc1	11*	-1	2	3	0	4
SMILES	Rin1-Abl PPI inh	TPT1 inhibitor	Calb FLC	IDE inh	IDE act	Rpn11 inh
COc1ccc(-c2nnc(NC(=O)c3cc(Cl)ccc3Cl)o2)cc1	1	-2	83*	-2	8	4
CSc1ccccc1OCc1cc(C(=O)N2CCc3c(Cl)cccc3C2)no1	0	0	8	1	3	5
N#Cc1c(-c2ccc(Cl)cc2)cc(-c2ccccc2)nc1SCC(=O)O	-1	-2	88*	5	5	12
Cn1c(N)nc(N)c(NC=O)c1=O	-3	/	/	/	/	-2
CCc1nc2ccc(C(=O)NCCOc3ccc(OC)cc3)cn2c1N(C=O)Cc1ccc(OC)cc1	-2	/	/	/	/	-2
N#C/C(=C(/O)CCl)c1nc2c(s1)CCc1ccccc1-2	-1	16	29	0	1	21
COC(=O)c1ccc(N2CCN(c3ccccc3)CC2)c(N)c1	-3	-1	-2	4	0	-2
CSc1ncnc2[nH]ccc12	-3	/	/	/	-2	2
Cc1nc([N+](=O)[O-])c(C(=O)OCc2ccccc2F)n1C	0	2	-21	-2	0	-6
COc1ccc(S(=O)(=O)NC(=O)C2(C)CCN2C(=O)COc2ccc(Cl)cc2)cc1OC (configuration not stated)	2	/	/	/	/	-4
O=c1cc(-c2ccc(O)c(O)c2)oc2cc(O[C@@H]3O[C@H](CO)[C@@H](O)[C@H](O)[C@H]3O)cc(O)c12	24*	/	/	2	7	-2
CCCOc1ccc(-c2c(C(=O)N/N=C(\C)c3cccnc3)nnn2-c2nonc2N)cc1	-1	2	10	2	5	-5
Cc1nnc(N2CCCC(C(=O)Nc3cc(F)ccc3F)C2)c2nn(-c3ccccc3)c(C)c12 (configuration not stated)	-4	3	9	-2	1	7
COc1cccc(NC(=O)CN(C)C(=O)c2cc(CN3C(=O)c4ccccc4C3=O)ccc2OC)c1	-3	/	/	/	-2	3
N/C(Cc1ccccc1)=N\OC(=O)c1cccc2ccccc12	1	2	104*	-1	6	-9
CN(CC(=O)Nc1cccc(F)c1)C(=O)C1CCN(S(=O)(=O)c2ccc3c(c2)OCCO3)CC1	-2	-2	-6	7	8	2
O=C(NCC(F)(F)F)c1ccc(S(=O)(=O)Nc2ccccc2N2CCCC2)cc1	-1	/	/	4	-2	91*
CCn1c(CSc2nc3ccccc3s2)nnc1SCC(=O)c1ccc(Cl)cc1	2	-2	11	8	-10	-4
CC(C)CC(=O)NC(=S)NNC(=O)c1ccc(NC(=O)C2CCCCC2)cc1	0	0	75*	0	8	16
Cc1ccc(C)c(S(=O)(=O)N2CCN(C(=O)c3ccncc3)CC2)c1	-1	2	-1	2	3	6
CC1=CC2=C(OC1N(C)C)c1cccc3cccc(c13)C2=O (configuration not stated)	-1	-37	96*	3	1	-95
Cc1ccc(S(=O)(=O)c2ncccc2[N+](=O)[O-])cc1	0	-4	108*	1	-5	12
NNC(=O)CSc1cccc2cccnc12	1	2	-3	-5	-1	0

Source: PubChem (several laboratories)
